Results on eight compounds are retold here after ChEMBL document CHEMBL3988442, “University of Dundee, Small-Polar-MMV Screening Library” (2021).

SMILES strings stand for the structures. For some of these results: Entries with a potency or affinity are not part of this list.

Design in all cases: scale not given: direction of the effect not stated beside the values
Assay [1] has as its target Protein translocase subunit SecA (Escherichia coli (strain K12)) (UniProt P10408). In words: Assay to Identify E. coli SecA ATPase Inhibitors. The settings on record: 30 µM. The class given is functional.
Assay [2] addresses T1, Ubiquitin-activating enzyme e1, putative (Leishmania donovani (strain BPK282A1)) (UniProt E9BSI1).
T1 sequence (whole entry): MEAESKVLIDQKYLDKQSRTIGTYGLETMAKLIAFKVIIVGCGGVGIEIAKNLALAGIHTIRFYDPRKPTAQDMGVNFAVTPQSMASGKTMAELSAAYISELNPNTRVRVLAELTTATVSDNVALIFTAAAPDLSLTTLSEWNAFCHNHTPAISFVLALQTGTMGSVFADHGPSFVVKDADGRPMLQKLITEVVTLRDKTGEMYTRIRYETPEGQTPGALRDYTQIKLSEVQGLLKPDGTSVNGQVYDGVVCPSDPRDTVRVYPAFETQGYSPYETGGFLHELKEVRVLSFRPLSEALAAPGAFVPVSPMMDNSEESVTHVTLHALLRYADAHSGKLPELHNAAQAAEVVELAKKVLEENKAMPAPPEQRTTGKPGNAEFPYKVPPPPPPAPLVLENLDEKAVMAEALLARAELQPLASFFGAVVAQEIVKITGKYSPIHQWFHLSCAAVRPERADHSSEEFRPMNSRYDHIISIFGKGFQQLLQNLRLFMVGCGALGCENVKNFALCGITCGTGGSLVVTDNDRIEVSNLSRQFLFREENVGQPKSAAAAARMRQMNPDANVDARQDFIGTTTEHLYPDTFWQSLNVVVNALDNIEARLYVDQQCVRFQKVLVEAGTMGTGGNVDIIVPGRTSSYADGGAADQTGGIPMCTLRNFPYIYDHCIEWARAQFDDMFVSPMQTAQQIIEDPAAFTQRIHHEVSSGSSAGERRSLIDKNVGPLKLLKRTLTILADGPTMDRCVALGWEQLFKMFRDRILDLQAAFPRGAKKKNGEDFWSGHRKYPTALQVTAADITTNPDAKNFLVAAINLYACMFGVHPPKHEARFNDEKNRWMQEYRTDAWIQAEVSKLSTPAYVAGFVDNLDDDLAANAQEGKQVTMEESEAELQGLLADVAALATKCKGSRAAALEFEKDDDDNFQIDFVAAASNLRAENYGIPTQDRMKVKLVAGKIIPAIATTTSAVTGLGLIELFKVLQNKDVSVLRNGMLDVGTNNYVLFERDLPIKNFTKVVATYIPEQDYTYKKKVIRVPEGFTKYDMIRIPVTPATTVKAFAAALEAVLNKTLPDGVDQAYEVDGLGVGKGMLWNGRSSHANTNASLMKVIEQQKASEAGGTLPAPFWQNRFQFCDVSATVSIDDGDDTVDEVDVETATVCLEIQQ
The assay is described as follows: Leishmania donovani Ubiquitin Activating Enzyme (LdE1). As to conditions: 30 µM. The class given is functional.

Assay [3] addresses AMP-activated protein kinase, AMPK (Homo sapiens) (UniProt P54646+O43741+P54619+Q9UGJ0+Q9Y478+Q13131+Q9UGI9). The assay is described as follows: AMP-dependent Kinase enzyme assay. An in vitro enzyme assay that detects ADP turnover that is directly proportional to AMPK activity. This uses naive AMPK that is activated during the assay with MK-8722. Type of assay: functional. As to conditions: 30 µM.

Assay [4] deals with Sialic acid-binding Ig-like lectin 9 (Homo sapiens) (UniProt Q9Y336). In words: Hs-Siglec9 ALPHAscreen SOP 20170721. As to conditions: 10 µM.
Chain of Sialic acid-binding Ig-like lectin 9 (Homo sapiens) (Q9Y336 whole entry): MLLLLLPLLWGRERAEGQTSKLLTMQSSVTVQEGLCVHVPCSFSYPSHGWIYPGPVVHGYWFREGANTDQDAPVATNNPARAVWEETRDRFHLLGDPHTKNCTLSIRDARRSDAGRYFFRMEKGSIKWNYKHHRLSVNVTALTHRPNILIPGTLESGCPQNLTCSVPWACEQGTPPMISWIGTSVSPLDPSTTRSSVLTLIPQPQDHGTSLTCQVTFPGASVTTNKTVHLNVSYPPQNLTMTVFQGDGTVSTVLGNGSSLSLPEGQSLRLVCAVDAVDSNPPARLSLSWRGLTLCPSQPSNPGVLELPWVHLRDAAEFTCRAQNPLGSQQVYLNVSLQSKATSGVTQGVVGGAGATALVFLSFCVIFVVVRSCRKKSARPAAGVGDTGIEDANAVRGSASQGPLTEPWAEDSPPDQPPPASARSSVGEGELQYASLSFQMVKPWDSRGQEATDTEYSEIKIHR
The subject of assay [5] is Trypanosoma cruzi. The assay is described as follows: Trypanosoma cruzi phosphomannomutase and mannose-1-phosphate guanylyltransferase assay. The class given is functional. The settings on record: 10 µM.
Assay [6] addresses T2, Arginase-2, mitochondrial (Homo sapiens) (UniProt P78540).
T2 sequence (whole entry): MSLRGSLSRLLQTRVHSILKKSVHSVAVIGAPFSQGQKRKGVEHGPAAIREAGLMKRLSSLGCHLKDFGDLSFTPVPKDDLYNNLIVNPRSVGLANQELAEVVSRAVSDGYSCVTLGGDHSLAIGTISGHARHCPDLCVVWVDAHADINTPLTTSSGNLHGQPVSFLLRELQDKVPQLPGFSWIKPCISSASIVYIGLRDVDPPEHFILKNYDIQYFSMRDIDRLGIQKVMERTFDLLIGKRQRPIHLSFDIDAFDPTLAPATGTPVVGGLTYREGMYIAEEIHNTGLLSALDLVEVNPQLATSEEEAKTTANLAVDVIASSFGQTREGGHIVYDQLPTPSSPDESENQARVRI
In words: in vitro enzyme assay to detect the production of urea directly proportional to the activity of Arginase II. Note: in the data most compounds retested in dose-response had high values. The class given is functional. The settings on record: 33.3 µM.

For assay [7], the target named is T3, Proteasome subunit beta (Trypanosoma cruzi) (UniProt O96673).
T3 sequence (whole entry): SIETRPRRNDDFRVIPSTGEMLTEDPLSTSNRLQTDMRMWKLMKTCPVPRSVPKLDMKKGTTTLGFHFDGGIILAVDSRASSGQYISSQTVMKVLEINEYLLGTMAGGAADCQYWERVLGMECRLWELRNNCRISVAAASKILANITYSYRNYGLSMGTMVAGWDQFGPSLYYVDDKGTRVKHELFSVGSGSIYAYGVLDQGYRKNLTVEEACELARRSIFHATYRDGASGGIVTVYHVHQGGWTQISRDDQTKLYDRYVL
In words: Trypanosoma cruzi proteasome chymotrypsin-like activity (TcProtChymo) assay. Note: in the data most compounds retested in dose-response had high values. The class given is functional. The settings on record: 9.37 µM.

For assay [8], the species on record is Homo sapiens. The assay is described as follows: To identify inhibition of the IFN signalling (Jak-Stat) pathway via expression of an eGFP reporter gene under the control of an IFN-stimulated response element (ISRE) containing MxA promoter. The class given is functional. The settings on record: 30 µM. (A reporter such as luciferase makes a cellular process visible.)

For assay [9], the target named is T4, Tyrosyl-tRNA synthetase, putative (Trypanosoma cruzi (strain CL Brener)) (UniProt Q4DSP6).
T4 sequence (whole entry): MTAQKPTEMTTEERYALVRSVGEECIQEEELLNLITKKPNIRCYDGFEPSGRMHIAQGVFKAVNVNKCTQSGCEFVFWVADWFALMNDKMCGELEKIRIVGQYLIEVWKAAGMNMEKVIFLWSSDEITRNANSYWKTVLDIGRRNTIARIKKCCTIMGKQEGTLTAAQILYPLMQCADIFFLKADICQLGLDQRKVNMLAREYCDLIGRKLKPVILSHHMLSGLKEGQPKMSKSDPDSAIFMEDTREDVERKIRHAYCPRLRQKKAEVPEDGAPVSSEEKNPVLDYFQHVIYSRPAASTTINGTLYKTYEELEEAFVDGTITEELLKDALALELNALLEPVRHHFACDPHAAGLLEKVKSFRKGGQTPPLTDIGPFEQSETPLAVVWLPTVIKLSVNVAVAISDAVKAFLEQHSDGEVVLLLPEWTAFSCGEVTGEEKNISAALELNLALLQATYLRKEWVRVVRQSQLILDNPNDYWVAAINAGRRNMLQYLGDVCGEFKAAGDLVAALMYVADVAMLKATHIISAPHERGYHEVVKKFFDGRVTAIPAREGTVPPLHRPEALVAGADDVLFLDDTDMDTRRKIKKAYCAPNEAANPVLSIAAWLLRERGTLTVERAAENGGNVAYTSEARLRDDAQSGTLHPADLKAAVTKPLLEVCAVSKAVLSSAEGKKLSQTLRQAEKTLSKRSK
In words: Trypanosoma cruzi tyrosyl tRNA synthetase (TcYRS) _High Tyrosine SOP. Note: in the data most compounds retested in dose-response had high values. Type of assay: functional. The settings on record: 30 µM.

Assay [10] addresses T4, Tyrosyl-tRNA synthetase, putative (Trypanosoma cruzi (strain CL Brener)). In words: Trypanosoma cruzi tyrosyl tRNA synthetase (TcYRS) SOP. Type of assay: functional. The settings on record: 30 µM.
Assay [11] concerns the target Chromo domain-containing protein 1 (Saccharomyces cerevisiae (strain ATCC 204508 / S288c) (Baker's yeast)) (UniProt P32657). The assay is described as follows: ScCHD-1 Enzyme Inhibition Assay. Note: in the data most compounds retested in dose-response had high values. Type of assay: functional. As to conditions: 30 µM.

Chain of Chromo domain-containing protein 1 (Saccharomyces cerevisiae (strain ATCC 204508 / S288c) (Baker's yeast)) (P32657 whole entry, the tested form may be a part): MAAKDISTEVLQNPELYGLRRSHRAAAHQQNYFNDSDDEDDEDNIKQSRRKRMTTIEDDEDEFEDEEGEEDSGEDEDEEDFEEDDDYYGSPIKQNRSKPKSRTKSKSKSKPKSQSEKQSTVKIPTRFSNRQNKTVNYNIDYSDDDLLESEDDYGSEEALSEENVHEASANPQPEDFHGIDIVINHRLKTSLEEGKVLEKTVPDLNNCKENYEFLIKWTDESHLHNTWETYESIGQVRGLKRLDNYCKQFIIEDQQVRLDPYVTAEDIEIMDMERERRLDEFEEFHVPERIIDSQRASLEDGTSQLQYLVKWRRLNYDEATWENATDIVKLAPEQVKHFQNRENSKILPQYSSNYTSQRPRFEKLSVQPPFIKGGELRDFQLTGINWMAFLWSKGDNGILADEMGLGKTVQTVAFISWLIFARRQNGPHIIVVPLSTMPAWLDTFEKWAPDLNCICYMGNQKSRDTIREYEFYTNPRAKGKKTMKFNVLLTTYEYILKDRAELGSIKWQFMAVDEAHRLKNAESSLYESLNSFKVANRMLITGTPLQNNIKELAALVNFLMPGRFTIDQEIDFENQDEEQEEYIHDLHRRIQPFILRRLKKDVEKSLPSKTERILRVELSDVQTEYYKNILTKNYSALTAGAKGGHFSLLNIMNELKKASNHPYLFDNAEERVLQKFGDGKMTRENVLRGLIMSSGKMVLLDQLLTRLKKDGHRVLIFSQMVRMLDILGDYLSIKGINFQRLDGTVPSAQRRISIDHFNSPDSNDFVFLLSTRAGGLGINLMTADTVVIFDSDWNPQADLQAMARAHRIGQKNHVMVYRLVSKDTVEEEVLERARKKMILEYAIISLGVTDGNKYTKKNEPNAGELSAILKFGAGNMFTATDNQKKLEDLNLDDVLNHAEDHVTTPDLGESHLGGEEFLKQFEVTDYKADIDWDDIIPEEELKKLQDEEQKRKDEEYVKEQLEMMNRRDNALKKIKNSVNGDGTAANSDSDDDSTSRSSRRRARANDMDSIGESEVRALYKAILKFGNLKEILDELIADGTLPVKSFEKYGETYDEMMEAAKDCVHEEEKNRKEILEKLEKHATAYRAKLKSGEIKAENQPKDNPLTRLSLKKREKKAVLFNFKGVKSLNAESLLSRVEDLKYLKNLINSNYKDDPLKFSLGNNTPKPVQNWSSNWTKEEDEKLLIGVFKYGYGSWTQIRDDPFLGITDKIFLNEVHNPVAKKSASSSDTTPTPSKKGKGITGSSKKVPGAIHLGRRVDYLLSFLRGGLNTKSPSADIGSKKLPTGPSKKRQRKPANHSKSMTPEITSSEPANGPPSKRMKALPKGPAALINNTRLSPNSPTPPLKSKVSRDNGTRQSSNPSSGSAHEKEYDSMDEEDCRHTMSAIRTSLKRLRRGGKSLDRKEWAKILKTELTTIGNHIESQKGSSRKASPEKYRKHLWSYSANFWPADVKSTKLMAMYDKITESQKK
Chain of Protein translocase subunit SecA (Escherichia coli (strain K12)) (P10408 whole entry): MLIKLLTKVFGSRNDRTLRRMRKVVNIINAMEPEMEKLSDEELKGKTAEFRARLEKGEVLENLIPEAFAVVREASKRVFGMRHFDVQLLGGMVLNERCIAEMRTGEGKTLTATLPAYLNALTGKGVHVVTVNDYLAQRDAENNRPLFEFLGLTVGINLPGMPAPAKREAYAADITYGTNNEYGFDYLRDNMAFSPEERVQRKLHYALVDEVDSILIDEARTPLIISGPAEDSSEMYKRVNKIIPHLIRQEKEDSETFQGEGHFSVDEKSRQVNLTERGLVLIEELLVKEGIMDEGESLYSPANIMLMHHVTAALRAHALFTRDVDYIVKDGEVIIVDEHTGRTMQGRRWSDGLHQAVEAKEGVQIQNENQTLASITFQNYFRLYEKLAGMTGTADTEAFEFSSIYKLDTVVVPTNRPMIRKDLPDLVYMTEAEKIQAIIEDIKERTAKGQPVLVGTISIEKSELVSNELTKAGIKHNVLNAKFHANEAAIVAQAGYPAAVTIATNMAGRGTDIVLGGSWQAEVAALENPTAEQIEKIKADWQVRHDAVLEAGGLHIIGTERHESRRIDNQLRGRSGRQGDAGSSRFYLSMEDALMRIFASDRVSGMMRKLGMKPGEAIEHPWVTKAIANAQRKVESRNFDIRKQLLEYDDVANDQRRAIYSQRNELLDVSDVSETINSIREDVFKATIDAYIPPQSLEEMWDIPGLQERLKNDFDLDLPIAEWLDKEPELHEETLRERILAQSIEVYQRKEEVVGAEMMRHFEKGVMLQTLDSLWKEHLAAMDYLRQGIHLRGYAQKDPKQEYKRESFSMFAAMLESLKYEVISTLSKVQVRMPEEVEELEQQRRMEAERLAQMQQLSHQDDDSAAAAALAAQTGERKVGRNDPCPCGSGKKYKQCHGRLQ

As to `Cn1cccc1C(=O)N1CCc2ncnc(N3CCCC3)c2CC1`, the Percent Effect in assay [1] is -4.32%; in [2], 5.33%; in assay [3] it was 8.28%; in assay [4], 2.39%; in assay [5], 4.13%; in assay [6], -4.43%. Further, the Percent Effect in [7] was -0.264%; in assay [8], 8.45%; in assay [9], 5.32%; in assay [10], 11.5%; in assay [11], -2.07%.
`CCN(CCNC(=O)c1ccccc1Br)C1CC1`: the Percent Effect is -1.99% in [1]; -6.33% in assay [2]; -0.476% in [3]; -1.28% in [4]; -0.923% in [5]; 7.53% in assay [6]. The Percent Effect in [7] was 10.3%; in assay [8] it was 5.43%; in assay [9], 1.04%; in assay [10] it was -10.1%; in assay [11] it was -18%.
On to `CC(=O)N1CC(=O)N(c2ccccc2)CC12CCN(Cc1cccs1)C2` (stereo not drawn), for which the Percent Effect in [1] was -0.462%; in [2], 16%; in assay [3], -5.96%; in assay [4], 8.98%; in [5] it was 2.51%; in [6] it was -36.4%. Also, the Percent Effect in assay [7] was 7.69%; in assay [8], -11.1%; in assay [9], 5.21%; in assay [10], 27.5%; in assay [11], -7.74%.
Regarding `CCS(=O)(=O)N1CCO[C@H]2[C@H](OCC3CCCC3)CC[C@@H]21`, the Percent Effect was -3.86% in [1]; 5.33% in [2]; 0.773% in assay [3]; 0.841% in assay [4]; 5.21% in assay [5]; -50.7% in [6]. In addition, the Percent Effect in [7] is 7.01%; in assay [8] it was 2.31%; in assay [9], 1.04%; in assay [10], 15%; in assay [11], -5.43%.
Regarding `Cn1ccnc1CN1CCN(c2ccc(C#N)cc2F)CC1`, the Percent Effect is -4.37% in assay [1]; 21.6% in assay [2]; -10.5% in assay [3]; 15.7% in [4]; 3.44% in [5]; 4.25% in [6]. The Percent Effect was 11.1% in assay [7]; 17.8% in assay [8]; 6.93% in [9]; 23.2% in [10]; -6.24% in assay [11].
In the case of `O=C(NCC1CC1)Nc1cccc(N2CCN(CC3CC3)CC2)c1`, the Percent Effect in assay [1] is -6.91%; in assay [2] it was 13.5%; in assay [3] it was -7.28%; in assay [4], 31.9%; in assay [5] it was 5.38%; in assay [6], 1.24%. The Percent Effect in assay [7] is 6.78%; in [8], -5.11%; in assay [9], 3.23%; in assay [10] it was 16.1%; in assay [11], -13.1%.
On to `O=C(NC1(c2cccc(F)c2)CCOCC1)c1cc[nH]n1`, for which the Percent Effect in assay [1] is -4.6%; in [2] it was 5.2%; in assay [3], 0.0633%; in [4], 4.75%; in assay [5], 0.885%; in [6], -23.4%. In addition, the Percent Effect in assay [7] is 5.32%; in assay [8], 4.47%; in assay [9], 2.15%; in assay [10], 3.7%; in assay [11], -1.53%.
As for `O=C(NCc1nnc2ccccn12)N1CCc2sccc2C1`, the Percent Effect in [1] is -3.42%; in assay [2] it was -6.33%; in assay [3], 6.9%; in [4], 2.84%; in assay [5] it was -1.33%; in [6], 1.94%. In addition, the Percent Effect in assay [7] is 7.89%; in assay [8] it was 11.1%; in assay [9], 2.08%; in assay [10], 7.59%; in [11], -7.88%.
